Data taken from PubChem BioAssay (NCI).
About 83,000 compounds went through this panel and 20% of them were active in at least one assay; those are over-represented in the sample as a whole.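 A percent growth of 40 corresponds to 60% growth inhibition; 0 means no net growth; -100 means all cells died. Active threshold: below 10.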 Activity calls are given as the source filed them.

Assays:
Assay in all cases: NCI-60 one-dose screen, 48 h (100 = growth as untreated, 0 = no growth, -100 = all killed)
Conditions in all cases: 10 µM unless noted
NCI-H23 lung = test system: NCI-H23 lung
NCI-H226 lung = test system: NCI-H226 lung
HOP-62 NSCLC = test system: HOP-62 NSCLC
NCI-H460 lung = test system: NCI-H460 lung
HOP-92 NSCLC = test system: HOP-92 NSCLC
NCI-H522 lung = test system: NCI-H522 lung
A549/ATCC NSCLC = test system: A549/ATCC NSCLC
786-0 renal = test system: 786-0 renal
COLO 205 colon = test system: COLO 205 colon
NCI-H322M lung = test system: NCI-H322M lung

Measured: growth

O=c1[nH]c(-c2ccccn2)nc2sc3c(c12)CCCCC3
inactive: NCI-H23 lung 56.9% | NCI-H226 lung 68.8% | HOP-62 NSCLC 37.8% | NCI-H460 lung 18.8% | HOP-92 NSCLC 68.6% | NCI-H522 lung 20.8% | A549/ATCC NSCLC 31.7% | 786-0 renal 60.4% | COLO 205 colon 28%

COc1cc(NCCCCCN=C(N)NC(N)=NC(C)C)c2ncccc2c1
inactive: NCI-H226 lung 71.2% | HOP-62 NSCLC 57% | NCI-H460 lung 55.7% | HOP-92 NSCLC 32.5% | A549/ATCC NSCLC 89.9% | 786-0 renal 92.3%
active: NCI-H23 lung -37.5% | NCI-H522 lung -16.1% | COLO 205 colon -30.3%

CCOC(=O)C(=Cc1ccccc1F)C(=O)OCC
inactive: NCI-H23 lung 99.2% | NCI-H226 lung 96.1% | HOP-62 NSCLC 137% | NCI-H460 lung 105% | HOP-92 NSCLC 103% | NCI-H522 lung 65.2% | A549/ATCC NSCLC 90.3% | 786-0 renal 104% | COLO 205 colon 115%

CCOC(=O)c1cnc2ccc(Br)cc2c1Nc1cccc(S(=O)(=O)NC)c1
inactive: NCI-H23 lung 84.7% | NCI-H226 lung 90.8% | HOP-62 NSCLC 92.3% | NCI-H460 lung 102% | HOP-92 NSCLC 102% | NCI-H522 lung 83.6% | A549/ATCC NSCLC 104% | 786-0 renal 103% | COLO 205 colon 128%

Cc1ccc(Nc2c(C(N)=O)cnc3ccc(-c4csc(N)n4)cc23)cc1
inactive: NCI-H23 lung 88.3% | NCI-H226 lung 88.3% | HOP-62 NSCLC 96.4% | NCI-H460 lung 100% | HOP-92 NSCLC 90.2% | NCI-H522 lung 101% | A549/ATCC NSCLC 95.4% | 786-0 renal 101% | COLO 205 colon 96.3%

CCOC(=O)c1cnc2ccc(OC)cc2c1Nc1cccc(S(=O)(=O)NC)c1
inactive: NCI-H23 lung 91.8% | NCI-H226 lung 108% | HOP-62 NSCLC 99.6% | NCI-H460 lung 114% | HOP-92 NSCLC 112% | NCI-H522 lung 99.8% | A549/ATCC NSCLC 103% | 786-0 renal 77.1% | COLO 205 colon 134%

Cn1c2ccccc2c2c3c(c4c5ccccc5[nH]c4c21)C(=O)N(N)C3=O
inactive: NCI-H23 lung 46.1% | NCI-H226 lung 53.4% | HOP-62 NSCLC 44.3% | NCI-H460 lung 17.5% | HOP-92 NSCLC 80% | NCI-H522 lung 50.2% | A549/ATCC NSCLC 66.4% | COLO 205 colon 56.8%

OC(c1cc(-c2ccccc2)nc2ccc(Cl)cc12)C1CCCCN1 (configuration not stated)
inactive: NCI-H23 lung 66.9% | NCI-H226 lung 71.3% | HOP-62 NSCLC 93.3% | NCI-H522 lung 59.7% | A549/ATCC NSCLC 21.7% | 786-0 renal 66.8%
active: NCI-H460 lung -16.8% | HOP-92 NSCLC 6.52% | COLO 205 colon -60.9%

COc1cnc2c(c1)C(=O)c1c-2n(CCCN2CCN(C)CC2)c(=O)c2cc([N+](=O)[O-])ccc12
inactive: NCI-H226 lung 79.3%
active: NCI-H23 lung -46.4% | HOP-62 NSCLC -61.3% | NCI-H460 lung -74.5% | HOP-92 NSCLC -57.7% | NCI-H522 lung -37.6% | A549/ATCC NSCLC -78.9% | 786-0 renal -87.1% | COLO 205 colon -5.87%

Cn1c2ccccc2c2c3[nH]c(=O)[nH]c(=O)c3c3c4ccccc4n(C)c3c21
inactive: NCI-H23 lung 43.3% | NCI-H226 lung 52.6% | NCI-H322M lung 51.4% | HOP-62 NSCLC 38.1% | NCI-H460 lung 20.1% | NCI-H522 lung 20.4% | COLO 205 colon 53.8%
active: HOP-92 NSCLC -4.38%

COc1ccc(N(Cc2cc(OC)c(OC)c(OC)c2)C2OC(=O)c3ccccc32)cc1 (configuration not stated)
active: NCI-H522 lung -17.2% | COLO 205 colon -3.48%
inactive: NCI-H23 lung 36.7% | NCI-H226 lung 67.2% | HOP-62 NSCLC 28.1% | NCI-H460 lung 10.4% | HOP-92 NSCLC 51.3% | A549/ATCC NSCLC 23.7% | 786-0 renal 61.8%

COc1ccc(/C=C2\CN(C(=O)CCN3CCC(=NO)CC3)C/C(=C\c3ccc(OC)cc3)C2=O)cc1
active: NCI-H23 lung -4.73% | NCI-H460 lung -34.5% | NCI-H522 lung -29.7% | 786-0 renal -10.3% | COLO 205 colon -23.7%
inactive: NCI-H226 lung 70% | HOP-62 NSCLC 44.8% | HOP-92 NSCLC 89% | A549/ATCC NSCLC 36.5%

C[C@H](CCC(=O)O)[C@H]1CC[C@H]2[C@@H]3CC[C@@H]4/C(=C\c5ccco5)C(=O)/C(=C\c5ccco5)C[C@]4(C)[C@H]3CC[C@]12C
inactive: NCI-H23 lung 70.4% | NCI-H226 lung 89.2% | HOP-62 NSCLC 116% | NCI-H460 lung 81.9% | HOP-92 NSCLC 106% | NCI-H522 lung 37.3% | A549/ATCC NSCLC 72.1% | 786-0 renal 91% | COLO 205 colon 87.3%

NC(=S)N/N=C/c1ccc(OCc2ccccc2)cc1
active: NCI-H522 lung -24.1%
inactive: NCI-H23 lung 84% | NCI-H226 lung 61.1% | HOP-62 NSCLC 93.8% | NCI-H460 lung 86.7% | HOP-92 NSCLC 48.5% | A549/ATCC NSCLC 68.4% | 786-0 renal 41.7% | COLO 205 colon 56.9%

c1ccc(-c2nc(N3CCOCC3)c3c4c(sc3n2)CCCCC4)nc1
active: HOP-92 NSCLC -2.36%
inactive: NCI-H23 lung 66.9% | NCI-H226 lung 50.4% | HOP-62 NSCLC 61% | NCI-H460 lung 33.4% | NCI-H522 lung 29.5% | A549/ATCC NSCLC 51% | 786-0 renal 75.9% | COLO 205 colon 52.4%

O=c1cc(-c2ccccc2)[nH]c2ccccc12
active: NCI-H522 lung -46.9% | COLO 205 colon 5.72%
inactive: NCI-H23 lung 39.1% | NCI-H226 lung 70.2% | HOP-62 NSCLC 49% | NCI-H460 lung 13.2% | HOP-92 NSCLC 38.5% | A549/ATCC NSCLC 19.1% | 786-0 renal 32.3%

CCCCCCNC(=O)Oc1ccc(/C(=C(\C)c2ccccc2)c2ccc(OCCN(CC)CC)cc2)cc1
inactive: NCI-H23 lung 69.6% | NCI-H226 lung 82.6% | HOP-62 NSCLC 83.2% | HOP-92 NSCLC 39.1% | NCI-H522 lung 47.8% | A549/ATCC NSCLC 49.9% | 786-0 renal 44.7%
active: NCI-H460 lung 7.03% | COLO 205 colon -4.77%

Cc1ccc2c(c1)n([O-])c1cc(Cl)ccc1[n+]2=O
inactive: NCI-H23 lung 97% | NCI-H226 lung 104% | HOP-62 NSCLC 103% | NCI-H460 lung 114% | HOP-92 NSCLC 81.9% | NCI-H522 lung 89.2% | A549/ATCC NSCLC 98.9% | 786-0 renal 91.3% | COLO 205 colon 108%

CSc1ccc(N=C=C(c2ccccc2)c2ccccc2)cc1
inactive: NCI-H23 lung 99% | NCI-H226 lung 95.7% | HOP-62 NSCLC 96.1% | NCI-H460 lung 102% | HOP-92 NSCLC 85.4% | NCI-H522 lung 71.8% | A549/ATCC NSCLC 78.4% | 786-0 renal 95.6% | COLO 205 colon 107%

COc1ccc(C(=O)c2sc3nc4c(cc3c2N)CCCC4)cc1OC
inactive: NCI-H23 lung 39.3% | NCI-H226 lung 37.1% | HOP-62 NSCLC 38.5% | NCI-H460 lung 13% | HOP-92 NSCLC 67.3% | NCI-H522 lung 12.6% | 786-0 renal 66.1% | COLO 205 colon 16.5%

CC[C@H](Nc1ncnc(N)c1C(N)=O)c1nc2cccc(NCc3ccc(C(=O)NO)cc3)c2c(=O)n1-c1ccccc1
inactive: NCI-H226 lung 102% | NCI-H322M lung 86.9% | HOP-62 NSCLC 78% | NCI-H460 lung 79.5% | HOP-92 NSCLC 21.5% | NCI-H522 lung 35.9% | A549/ATCC NSCLC 98.2% | 786-0 renal 90.3% | COLO 205 colon 78.3%

COc1ccc(/C=C2\N=C3SC=C(N)N3C2=O)cc1
active: HOP-92 NSCLC -8.02% | NCI-H522 lung -54.5%
inactive: NCI-H226 lung 51.6% | HOP-62 NSCLC 40.2% | NCI-H460 lung 17.3% | A549/ATCC NSCLC 32.8% | 786-0 renal 33.2% | COLO 205 colon 12.5%

CCn1cc2c(cc1=O)-c1nc3ccccc3c3ccnc(c13)C2=O
active: NCI-H460 lung 2.86%
inactive: NCI-H226 lung 63.1% | NCI-H322M lung 76.3% | HOP-62 NSCLC 11.9% | HOP-92 NSCLC 56.6% | NCI-H522 lung 39% | A549/ATCC NSCLC 29% | 786-0 renal 69.1% | COLO 205 colon 60.8%

O=C1CC(c2nc3ccccc3[nH]2)CN1C1CCCCC1 (configuration not stated)
inactive: NCI-H226 lung 95.4% | NCI-H322M lung 103% | HOP-62 NSCLC 94.9% | NCI-H460 lung 109% | HOP-92 NSCLC 91.3% | NCI-H522 lung 89.3% | A549/ATCC NSCLC 104% | 786-0 renal 110% | COLO 205 colon 102%

NC(CC(=O)O)C(=O)OCc1ccccc1 (configuration not stated)
inactive: NCI-H226 lung 95.1% | NCI-H322M lung 84.2% | HOP-62 NSCLC 86.7% | NCI-H460 lung 103% | HOP-92 NSCLC 86.3% | NCI-H522 lung 84.3% | A549/ATCC NSCLC 105% | 786-0 renal 98.6% | COLO 205 colon 106%

Cc1ccc(NC(=O)c2sc3nc4c(cc3c2N)C(=O)CCC4)cc1C
inactive: NCI-H226 lung 80.2% | HOP-62 NSCLC 23.5% | HOP-92 NSCLC 90.8% | A549/ATCC NSCLC 19.5% | 786-0 renal 37.4%
active: NCI-H460 lung 7.88% | NCI-H522 lung -9.22% | COLO 205 colon -25.2%

CC[C@H](Nc1nc(N)nc(C)c1C#N)c1nc2cccc(NCc3ccc(C(=O)NO)cc3)c2c(=O)n1-c1ccccc1
inactive: NCI-H226 lung 24.3% | NCI-H322M lung 15%
active: HOP-62 NSCLC 9.2% | NCI-H460 lung 3.85% | HOP-92 NSCLC -16.7% | NCI-H522 lung -37.6% | A549/ATCC NSCLC 1.14% | 786-0 renal 6.94% | COLO 205 colon -2.48%

Oc1ccc2c(=S)cc(-c3ccc(Br)cc3)oc2c1O
active: NCI-H460 lung 3.24% | HOP-92 NSCLC -18.9% | NCI-H522 lung -27% | A549/ATCC NSCLC 3.47%
inactive: NCI-H226 lung 90.5% | NCI-H322M lung 10.5% | HOP-62 NSCLC 28.7% | 786-0 renal 28.1% | COLO 205 colon 103%
